The list is not random: actives were taken first. Their share in the collection is about 5.4%.
MARV entry inh = qHTS for inhibitors of binding or entry into cells for Marburg Virus. Marburg virus pseudotyped entry inhibition, cell reporter. Potency, µM (titrated, usually from 37.8 µM), actives largely listed as inhibitors. 300,000 compounds, 1.8% hits. AID 540276, 2011; calls by dose curve; tested in HEK293 cells
Sm TGR inh = qHTS Assay for the Inhibitors of Schistosoma Mansoni Peroxiredoxins; purified TGR, DTNB reduction, TNB absorbance 405 nm; Potency, µM (series often up to 114 µM), hits mostly inhibitors; 360,000 compounds, 3% hits; AID 485364, 2010; active = well fitted inhibition curve with a large enough effect; inconclusive = small, poorly fitted or top-dose-only effect; inactive = no such curve, though single readings can be large or run the other way; also: nearly all actives have a fitted effect of over 60% in size
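TGR 20 nM + NADPH 100 uM (dispensed conc.), cpd preinc 15 min RT; start with NADPH (500 uM addition) then DTNB (15 mM addition). Kinetic TNB absorbance, 405 nm filter. Four-parameter Hill fit across titration.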
FMDV antiviral = High Throughput Screening for Foot and Mouth Disease Virus Antivirals. FMDV antiviral cell-based qHTS. Potency, µM (top dose mostly 57.9 µM), usual class: inhibitors. 410,000 compounds, 1.2% hits. AID 1159524, 2015; calls by dose curve; tested in HEK293T cells; also: read-out not given here; nearly all actives have a fitted effect of over 45% in size
LASV entry inh = qHTS for Inhibitors of binding or entry into cells for Lassa Virus | Potency, µM (series often up to 37.9 µM), actives largely listed as inhibitors | 300,000 compounds, 1.2% hits | Lassa virus pseudotype entry inhibition, cell reporter | AID 540256, 2011; calls by dose curve; tested in HEK293 cells; also: nearly all actives have a fitted effect of over 50% in size
Vaccinia mCherry = qHTS for Stage-Specific Inhibitors of Vaccinia Orthopoxvirus: mCherry Reporter Primary qHTS | Vaccinia virus mCherry reporter infection, fluorescence | Potency, µM (top dose mostly 36.5 µM), actives largely listed as inhibitors | 310,000 compounds, 0.63% hits; calls by dose curve; tested in A549 cells; also: nearly all actives have a fitted effect of over 35% in size
VACV Venus inh = qHTS for Stage-Specific Inhibitors of Vaccinia Orthopoxvirus: Venus Reporter Primary qHTS; Vaccinia virus Venus reporter expression, fluorescence; Potency, µM (highest dose often 36.5 µM), actives largely listed as inhibitors; 330,000 compounds, 0.46% hits; calls by dose curve; tested in A549 cells; also: nearly all actives have a fitted effect of over 30% in size
Large screens that a line does not name were inactive.

CC(=O)Nc1ccc(S(=O)(=O)NNc2cccc(C)c2)cc1	Sm TGR inh 14µM
CC(Oc1ccc(Cl)cc1Cl)C(=O)Nc1ccc2oc(-c3ccncc3)nc2c1 (configuration not stated)	MARV entry inh 2.1µM, FMDV antiviral inconclusive, LASV entry inh inconclusive (no result: Vaccinia mCherry, VACV Venus inh)
O=C(Nc1ccccc1)Nc1cccc(Cl)c1	none (no result: Vaccinia mCherry, VACV Venus inh)
O=C(N/N=C/c1ccc(N2CCCCC2)o1)c1ccccc1	MARV entry inh inconclusive, Sm TGR inh 7.9µM
Cc1ccc(-n2c(SCC(=O)NCc3ccco3)nc3nc4c(cc3c2=O)COC(C)(C)C4)cc1	Sm TGR inh 22µM (no result: Vaccinia mCherry)
NC(N)=Nc1ccc2[nH]c3c(c2c1)C[C@@]1(O)[C@H]2Cc4ccc(O)c5c4[C@@]1(CCN2CC1CC1)[C@H]3O5	MARV entry inh 25.9µM, Sm TGR inh 0.794µM, FMDV antiviral inconclusive, LASV entry inh 2.31µM
Cc1ccc(C(C)C)c(OCC(=O)N2CCC(c3nc4ccccc4o3)CC2)c1	none
Cc1cc(=O)n2nc(-c3ccccc3)sc2n1	none (no result: Vaccinia mCherry, VACV Venus inh)
CC(=O)OCCCNc1cc(Sc2ccc(C)cc2)c2nonc2c1[N+](=O)[O-]	MARV entry inh inconclusive, Sm TGR inh 8.9µM, FMDV antiviral inconclusive, LASV entry inh inconclusive, Vaccinia mCherry inconclusive, VACV Venus inh inconclusive
O=C(CSC1=NS(=O)(=O)c2ccccc21)Nc1ccccc1	Sm TGR inh 2.5µM, FMDV antiviral inconclusive, Vaccinia mCherry 13µM, VACV Venus inh 10µM (no result: MARV entry inh, LASV entry inh)
CCn1nc(C)cc1C(=O)Sc1ccc(C)cc1	Sm TGR inh 17.8µM
Cc1cc(C)cc(NC(=O)c2cn3c4c(ccc(Cl)c4c2=O)OC(C)C3)c1 (configuration not stated)	none (no result: MARV entry inh)
Cn1cc(-c2cc3n(n2)CCC(=O)N3CCCC(=O)Nc2ccc(F)cc2F)c2ccccc21	none (no result: MARV entry inh)
Cc1ccc(NC(=O)CSc2nnc(-c3ccco3)o2)c(C)c1	none (no result: Sm TGR inh)
Cc1ccc(Oc2nc3c(C)cccn3c(=O)c2/C=C(\C#N)C(N)=O)cc1	Sm TGR inh inconclusive, FMDV antiviral 18µM, LASV entry inh inconclusive
CCOc1ccc(C(=O)C[n+]2cccc3cc(C)ccc32)cc1	MARV entry inh 7.1µM, LASV entry inh inconclusive
CC(/C=N/NC(=O)c1ccncc1)=C\c1ccccc1	none (no result: FMDV antiviral)
Cc1cc(C(=O)OCC(=O)NCc2ccco2)c(C)n1-c1ccc(F)cc1	MARV entry inh inconclusive, Sm TGR inh inconclusive, FMDV antiviral inconclusive, LASV entry inh 10µM, VACV Venus inh inconclusive (no result: Vaccinia mCherry)
CC[n+]1c(/C=C/c2c[nH]c3ccccc23)ccc2cc(C)ccc21	MARV entry inh inconclusive, FMDV antiviral 13µM, LASV entry inh inconclusive
COc1ccc(N2CCN(C(=O)C3CCN(S(=O)(=O)c4cccc5nonc45)CC3)CC2)cc1	none (no result: MARV entry inh)
Cc1ccc(C)c(N(C(=O)CCC(=O)Nc2cc(C)on2)C(C(=O)NC2CCCC2)c2ccco2)c1 (configuration not stated)	MARV entry inh inconclusive
COc1ccccc1N1CCN(S(=O)(=O)c2ccc(-c3cc(C(F)(F)F)on3)s2)CC1	FMDV antiviral 0.89µM (no result: MARV entry inh)
Cc1cc(=O)n2nc(N3CCC(C(=O)Nc4ccc(C(C)C)cc4)CC3)sc2n1	FMDV antiviral inconclusive
Cc1ccc2cc(C#N)c(N3CCCC3)nc2c1C	Sm TGR inh 20µM
Cc1ccc2nc(-c3ccc(NC(=O)CCS(=O)(=O)c4ccccc4)cc3)sc2c1	MARV entry inh inconclusive, FMDV antiviral inconclusive, LASV entry inh 1.8µM
CCOc1ccc(CC(=O)NCc2ccc3c(c2)CCN3C(=O)c2ccc(F)cc2)cc1OCC	LASV entry inh inconclusive (no result: MARV entry inh)
CCOC(=O)c1cccc(NC(=O)CSc2ncc3c(n2)-c2ccc(Cl)cc2N(Cc2ccccc2)S3(=O)=O)c1	none (no result: MARV entry inh)
Cc1ccc(NC(=O)/C=C\C(=O)N(c2ccc(C(C)C)cc2)C(C(=O)NCc2ccco2)c2ccc(Cl)cc2)cc1 (configuration not stated)	Sm TGR inh inconclusive, LASV entry inh inconclusive, Vaccinia mCherry inconclusive, VACV Venus inh inconclusive (no result: MARV entry inh)
COc1ccc(-c2cc3ccc(O)c(CN4CCCC4)c3oc2=O)cc1	none (no result: MARV entry inh)
COc1ccc(C2CC(c3c(-c4ccccc4)c4cc(Cl)ccc4[nH]c3=O)=NN2C(=O)CCC(=O)O)cc1 (configuration not stated)	none
CCN1CCCC(CO)(Cc2ccccc2)C1 (configuration not stated)	MARV entry inh inconclusive, Sm TGR inh inconclusive
O=c1cc2oc3cc(O)c(O)cc3c(-c3ccccc3O)c-2cc1O	Sm TGR inh 8.9µM (no result: MARV entry inh, LASV entry inh)
Cc1cccc(N2CCN(C(=O)C3CCN(c4nnc(-n5cccc5)s4)CC3)CC2C)c1 (configuration not stated)	FMDV antiviral 15.8µM
COc1cc(-c2cc(C)c3cccc(OC)c3n2)cc2c1OCCN(C(=O)CCn1nc(C)cc1C)C2	none (no result: MARV entry inh, Sm TGR inh, LASV entry inh)
CCOc1ccc(NC(=O)c2ccccc2O)cc1	MARV entry inh inconclusive, LASV entry inh inconclusive (no result: Vaccinia mCherry)
CCCCN(CC)CCNC(=O)c1c(C)oc2ncnc(N3CCOCC3)c12	none (no result: MARV entry inh)
O=C(N/N=C/c1cccc(Oc2ccccc2)c1)c1ccccc1Br	MARV entry inh inconclusive, LASV entry inh 6.5µM (no result: FMDV antiviral)
COC(=O)CC=C[C@@H](C)[C@@H](C=NOC[C@@H](O)COCc1ccco1)OC	none (no result: Sm TGR inh, FMDV antiviral, LASV entry inh, Vaccinia mCherry, VACV Venus inh)
CCOc1cc(C(=O)Nc2cccc3cccnc23)cc(OCC)c1OCC	MARV entry inh inconclusive
CC(=O)c1ccc(NC(=O)CCCc2nc(-c3cccc(C)c3)no2)cc1	none
COc1ccc(N=C2SC(CC(=O)Nc3ccc(F)cc3)C(=O)N2Cc2ccco2)cc1 (configuration not stated)	Sm TGR inh inconclusive, LASV entry inh inconclusive
COC(=O)CSC1=NS(=O)(=O)c2ccccc21	Sm TGR inh 2.5µM, FMDV antiviral inconclusive, LASV entry inh inconclusive
Nc1nc(CN2CCN(c3ccccc3)CC2)nc(Nc2ccc(Cl)cc2)n1	FMDV antiviral 32µM (no result: MARV entry inh, LASV entry inh, Vaccinia mCherry, VACV Venus inh)
O=C1c2ccccc2-c2onc3ccc(N4CCCC4)c1c23	Sm TGR inh 17.8µM (no result: MARV entry inh, LASV entry inh, Vaccinia mCherry, VACV Venus inh)
Cc1ccc(S(=O)(=O)Cc2ccc(C(=O)N3CCN(c4cc(C)ccc4C)CC3)o2)cc1	none (no result: Vaccinia mCherry, VACV Venus inh)
CCN1CCN(C(c2ccc(OC)cc2)c2c(O)cc(C)n(Cc3ccco3)c2=O)CC1 (configuration not stated)	Sm TGR inh 5.6µM (no result: MARV entry inh)
C/C(=N\Nc1nc(N2CCOCC2)nc(N2CCOCC2)n1)c1cccs1	none
Cc1ccc2c(CN3CCN(C(=O)c4ccco4)CC3)cc(=O)oc2c1C	MARV entry inh inconclusive, Sm TGR inh 45µM
Cc1[nH][nH]c(=O)c1C(c1ccc(-c2cccc(Cl)c2)o1)c1c(C)[nH][nH]c1=O	Sm TGR inh 7.08µM, FMDV antiviral inconclusive, Vaccinia mCherry inconclusive

From PubChem
